# Measurements published in PubChem BioAssay (NCI).
# “And” between values parts separate entries of the source, which are not always exact repeats. Equal entries are not always repeated. This is part of a sample that, as a whole, favours compounds with a hit. Of some 83,000 tested, about 20% had one in any assay.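 The test compound was applied at a single concentration to cells in 96-well plates for 48 hours, and percent growth was recorded.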 Values without a mark were called inactive. The source made the active and inactive calls. How the source made its calls: active means growth percent below 10; inactive means the rest.
# Test system: MDA-MB-468 breast
# Experiment: NCI-60 one-dose screen, 48 h (100 = growth as untreated, 0 = no growth, -100 = all killed)
# Details: 10 µM unless noted
row,Compound,growth
1,CC(C)(C)C(=O)OCOP(=O)(NCc1ccccc1)C1CCCN(O)C1=O (stereo not given),-0.478% (active)
2,CC1=C2C(=C[C@@](C)(COC(=O)c3ccc(S(=O)(=O)F)cc3)[C@@H]2O)C(=O)[C@](C)(O)C12CC2,-78.8% (active)
3,Cc1cc(N(CCCl)CCCl)ccc1C=Nc1cccnc1,-74.8% (active)
4,COc1ccc2c(c1)c(-c1nc(-c3cn(C)c4ncccc34)cs1)cn2CCCCN1CCCCC1,-2.69% (active)
5,O=C1C=Cc2ccccc2C1=O,104%
6,COc1cc[c]([Hg][Cl])cc1,-62.8% (active)
7,C[C@]12CCc3nc(Nc4ccccc4F)sc3C1=CC[C@@H]1[C@@H]2CC[C@]2(C)C(=O)CC[C@@H]12,23.7%
8,CCOc1c(Cl)cc(CNC(C)C(O)c2ccccc2)cc1OC (stereo not given),32.5%
9,COc1cc(C2=NN(c3ccccc3)C(c3sc(N(CCCl)CCCl)nc3Cl)C2)cc(OC)c1OC (stereo not given),87.9%
10,CCCCCCC(=O)NC1=C(N2CC2)C(=O)C(NC(=O)CCCCCC)=C(N2CC2)C1=O,23.2%
11,CCn1c2ccccc2c2cc(C(=O)c3cccc4c3CCCN4)ccc21,96.4%
12,O=C([O][Hg][CH2]C1COCC([CH2][Hg][O]C(=O)c2ccccc2)O1)c1ccccc1 (stereo not given),22.7%
13,COC(=O)CCc1c[nH]c2ccc(N(CCCl)CCCl)cc12,8.73% (active)
14,CC(=O)Nc1ccc(C=C2C(=O)NC(=O)NC2=O)cc1,115%
15,COc1cccc(/C=C/[N+](=O)[O-])c1,25.8%
16,CN1CC(CNC(=O)OCc2ccccc2)CC2c3cccc4c3c(cn4C)CC21 (stereo not given),-42.6% (active)
17,COc1cc(NC(C)CCCNC2CN3CCC2CC3)c2ncccc2c1 (stereo not given),-1.39% (active)
18,Cc1cc([N+](=O)[O-])c(Cl)cc1NS(=O)(=O)c1ccccc1,59.4%
19,O=C(O)c1ccc(=O)[nH]c1,95.8% and 102%
20,CC(=O)OC1C(OC/C2=C/C3[C@@H](C(C)C)CC=C(C)[C@@H]3CC(OC(=O)/C=C/c3cn(C)cn3)[C@]3(C)C=C[C@@]2(O)O3)OCC(O)C1O (stereo not given in full),-19.2% (active)

row,Compound,growth
1,COC12CC3(C)C(C4=CC(=O)OC4)CCC3(O)C3CCC4=CC(=O)CCC4(CO1)C32 (stereo not given),101%
2,[N-]=[N+]=CC(=O)CCC(=O)C=[N+]=[N-],113%
3,CCC(=O)C(CC(C)N1CCCCCC1)(c1ccccc1)c1ccccc1 (stereo not given),95.6%
4,CNC(=O)Oc1cccc(C(F)(F)F)c1,110%
5,O=C1C=C(N2C3C4CCC(C4)C32)C(=O)C=C1c1ccccc1 (stereo not given),16.9%
6,CCCn1cc2c3c(cccc31)[C@H]1C[C@@H](C)CN(C)[C@@H]1C2,95.5%
7,O=NN(c1ccccc1)c1ccccc1,95%
8,Cc1cccc(N(C)c2cccc3c2C(=O)[Se]C3)c1C,16.9%
9,COC(=O)[C@@H](C)C[C@H](Cc1ccccc1)NC(=O)c1csc([C@@H](C[C@H](C(C)C)N(C)C(=O)[C@@H](NC(=O)C23CC(NC(C)=O)(C2)C3)C2CC2)OC(C)=O)n1,3.05% (active)
10,CC[C@H](C)[C@H](NC(=O)c1cnccn1)C(=O)N(C)[C@H](C[C@@H](OC(C)=O)c1nc(C(=O)N[C@@H](Cc2ccccc2)C[C@H](C)C(=O)OC)cs1)C(C)C,31.5%
11,Oc1cc(N2CC2)c(O)cc1N1CC1,-62.7% (active)
12,C=COC(=O)CCN1CC1,108%
13,NCCc1cc(O)c(O)cc1O,96.2%
14,COC(=O)[C@H](Cc1ccccc1)NC(=O)c1csc([C@@H](C[C@H](C(C)C)N(C)C(=O)[C@@H](NC(=O)[C@H]2CCCCN2C)C2CC2)OC(C)=O)n1,-3.15% (active)
15,COc1ccc([As]=[As]c2ccc(OC)c(NCS(=O)(=O)O)c2)cc1NCS(=O)(=O)O (stereo not given),-54.2% (active)
16,O=C1NC(=O)C(O)(C2(O)C(=O)NC(=O)NC2=O)C(=O)N1,99.8%
17,COC(=O)CC[C@H](Cc1ccccc1)NC(=O)c1csc([C@@H](C[C@H](C(C)C)N(C)C(=O)[C@@H](NC(=O)[C@H]2CCCCN2C)C(C)C)OC(C)=O)n1,66.9%
18,O=C(O)C(F)F,91.4%
19,CC(=O)C(c1c(O)c2ccccc2oc1=O)c1cc(=O)oc2c1ccc1ccccc12 (stereo not given),96.6%
20,CCCCCSC1C2C(=O)C(Br)=CC13CCNc1c(O)c4c5c(c13)=[N+]2CCC=5C=N4 (stereo not given),-30.5% (active)
